Laboratory results published in PubChem BioAssay (NCI).
This is part of a sample that, as a whole, favours compounds with a hit. Of some 83,000 tested, about 20% had one in any assay.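 Step 1: grow cells in 96-well plates. Step 2: add test compound at a single concentration. Step 3: incubate 48 h. Step 4: record percent growth.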 Values without a mark were called inactive. Active and inactive are the calls of the source.

Tested on: SK-MEL-5 melanoma
Assay: NCI-60 one-dose screen, 48 h (100 = growth as untreated, 0 = no growth, -100 = all killed)
Details: 10 µM unless noted
Description: Growth inhibition of the SK-MEL-5 human tumor cell line is measured as a screen for anti-cancer activity. Cells are grown in 96 well plates and exposed to the test compound for 48 hours. Compounds are tested at a single concentration, which is 10^-5 M for most compounds. The reported endpoint is percent growth (GI% or GIPRCNT), where numbers from 0 - 100% represent growth inhibition, and numbers from -100% - 0 represent cell death. For example, a value of 40 represents 60% growth inhibition. A value of 0 means no net growth occurred over the course of the experiment. A value of -40 indicates 40% of cells at the beginning of the experiment died by the end of the experiment. A value of -100 means all cells are dead at the end of the experiment.
NCI-60 Human Tumor Cell Lines Screen was performed using the standard one-dose NCI protocol, which is described in more detail at https://dtp.cancer.gov/discovery_development/nci-60/default.htm.
Compounds with GIPRCNT values below 10 were considered active. Activity score was based on GIPRCNT using the following formula: […]
Score is 0 for GIPRCNT values of 100 or above, 50 for GIPRCNT values of 0, and 100 for GIPRCNT values of -100.

Q: For `C/C=C(/C)C(=O)OC1C=C(CO)C(=O)C(OC(=O)C(C)(O)C(C)Cl)C1C(C)C` (stereo not given), which growth is on record?
A: Its growth is -93% (active).

Q: `O=C1C(Cl)=C(Nc2ccc(Nc3ccccc3)c(NC3=C(Cl)C(=O)c4ccccc4C3=O)c2)C(=O)c2ccccc21` was tested. Which growth did it give?
A: Its growth is 90.9%.

Q: `CC(=O)Nc1nc(C)c(C(=O)N/N=C/c2cccs2)s1` was tested. Which growth did it give?
A: Its growth is 97.7%.

Q: With `CCc1c(C)c2ccc(OCC(=O)N=Nc3c(O)[nH]c4ccccc34)c(C)c2oc1=O` as the molecule, how does the growth read?
A: The growth was 34.2%.

Q: How did the growth turn out when `COc1ccc2cnc(N)c(C#Cc3cc(C(=O)Nc4ccc(CN5CCN(C)CC5)c(C(F)(F)F)c4)cnc3C)c2c1` was run?
A: Its growth is 34.6%.

Q: How did the growth turn out when `O=c1c2c(c3ccccc3n1-c1ccccc1)NC(=S)NC2c1ccccc1` (stereo not given) was run?
A: The growth was 97.9%.

Q: With `Nc1nc2c(c3ncncc13)C(c1cccc(C(F)(F)F)c1)Cc1ncncc1-2` (stereo not given) as the molecule, how does the growth read?
A: The growth was 21.1%.

Q: For `Cc1nnc(-c2cc3c(ccc4ccccc43)oc2=O)c2cn(-c3ccc(Cl)cc3)nc12`, which growth is on record?
A: The growth was 96%.

Q: With `CSCc1ncc(-c2ccc(C(F)(F)F)cc2)c(NC2CCCCCC2)n1` as the molecule, how does the growth read?
A: The growth was 78.6% [25 µM].

Q: `CC1Cc2cc(F)ccc2-n2cccc21` (stereo not given) was tested. Which growth did it give?
A: The growth was 109%.

Q: For `CC(=O)OC1/C=C\CC/C=C\C1` (stereo not given), which growth is on record?
A: Its growth is 98.8%.

Q: For `COc1ccc2oc(=O)cc(CN3C(=O)S/C(=C\c4ccc(Cl)cc4)C3=O)c2c1`, which growth is on record?
A: The growth was 101%.

Q: Which growth does the source give for `O=Nc1ccc(O)c2ccccc12` here?
A: Its growth is -97.4% (active).

Q: For `COc1cc2cc3cc4cc(OC)c(OC)cc4c(C)[n+]3cc2cc1OC` (tested in a mixture with another compound), which growth is on record?
A: Its growth is 82.4%.

Q: Which growth does the source give for `CC[C@@H](C)/C=C(C)/C=C/C(=O)c1c(O)c(-c2ccc(OC(=O)[C@@]34CC[C@@](C)(C(=O)O3)C4(C)C)cc2)cn(O)c1=O` here?
A: Its growth is -4% (active).

Q: How did the growth turn out when `CCCOC(=O)c1c(C)n(C)c2scc[n+]12` was run?
A: Its growth is 102%.

Q: For `O=c1oc2ccc3ccccc3c2cc1-c1ccnc2[nH]c(=S)[nH]c(=O)c12`, which growth is on record?
A: Its growth is 97.8%.

Q: For `COC(=O)c1c[n+]([O-])ccc1OC`, which growth is on record?
A: The growth was 99.7%.

Q: With `COc1cc(N)c2nccc(C)c2c1OC` as the molecule, how does the growth read?
A: The growth was 101%.

Q: Which growth does the source give for `CCCCCCCCCCN1CC2CCCCC2C1` (stereo not given) here?
A: The growth was 49%.

Q: How did the growth turn out when `CCOC(=O)CSSCC(=O)OCC` was run?
A: Its growth is 99.8%.

Q: Which growth does the source give for `C=CCN(C)C` here?
A: Its growth is 108%.

Q: `CCCCCCNC(=O)Oc1ccc(/C(=C(/C)Cc2ccc(OC)cc2)c2ccc(OCCN(C)C)cc2)cc1` was tested. Which growth did it give?
A: The growth was -49.6% (active).

Q: How did the growth turn out when `C=C[C@]1(C)C=C2C(=O)[C@@]3(O)OC[C@@]4(CCCC(C)(C)C43O)C2(O)C(O)C1` (stereo not given in full) was run?
A: Its growth is 91.6%.

Q: With `O=C1c2cc([N+](=O)[O-])ccc2-c2cc(Cl)c(NC(=O)C(F)(F)F)cc21` as the molecule, how does the growth read?
A: Its growth is 100%.

Q: `COC(=O)c1ccc2[nH]c(O)c(C(=Nc3ccc(N(C)C(=O)CN4CCN(C)CC4)cc3)c3cccc(OC)c3)c2c1` was tested. Which growth did it give?
A: The growth was 6.71% (active).

Q: `Cc1nc2ccccc2c(=O)n1-c1cccc(OCc2cn(-c3cccc(O)c3)nn2)c1` was tested. Which growth did it give?
A: The growth was 87%.

Q: Which growth does the source give for `CCn1cc(C(=O)O)c(=O)c2cc(F)c(N3CCN(S(=O)(=O)c4ccc(Cl)cc4)CC3)cc21` here?
A: The growth was 26.6%.

Q: `CCCCCCCCCCCCCCCCCC(=O)Nc1ccc(O)cc1` was tested. Which growth did it give?
A: The growth was 105%.

Q: Which growth does the source give for `CC(C)(C)c1cc(C[P+](c2ccc(Cl)cc2)(c2ccc(Cl)cc2)c2ccc(Cl)cc2)cc(C(C)(C)C)c1O` here?
A: The growth was 85.8%.

Q: `CC(=O)N1CCN(CCNC(=O)n2cc(-c3ccncc3)c(-c3cc(O)cc(Cl)c3)n2)CC1` was tested. Which growth did it give?
A: The growth was 63.6%.

Q: With `COc1ccccc1Cn1cc2c(c1)-c1oncc1CC2` as the molecule, how does the growth read?
A: Its growth is 18%.

Q: `O=C(N/N=C/c1coc2ccccc2c1=O)c1cc2oc(-c3ccccc3)cc2[nH]1` was tested. Which growth did it give?
A: Its growth is 84%.

Q: For `O=C(/C=C\c1ccccc1Cl)c1ccccc1`, which growth is on record?
A: Its growth is 92.2%.

Q: With `CC1=C[C@@H]2c3c(c(O)c(O)c4oc5cc(O)cc(O)c5c(=O)c34)[C@@H](c3cc(O)c(O)c4oc5cc(O)cc(O)c5c(=O)c34)[C@@H]2C(C)(C)C1` as the molecule, how does the growth read?
A: Its growth is -78% (active).

Q: With `COc1cc2c(cc1OC)C(Cc1cc(OC)c(OC)cc1[N+](=O)[O-])=NCC2` as the molecule, how does the growth read?
A: Its growth is 93.6%.

Q: With `CN1CCN(Cc2ccc(NC(=O)c3ccc(C#Cc4c(N)ncc5ccc(F)cc45)cc3)cc2C(F)(F)F)CC1` as the molecule, how does the growth read?
A: The growth was -91.2% (active).

Q: How did the growth turn out when `N#Cc1ccc(NC2c3ccccc3CC2O)cc1` (stereo not given) was run?
A: Its growth is 102%.

Q: `COc1ccc(/C=C(/C(=O)N2CCCCC2)c2cc(OC)c(OC)c(OC)c2)cc1` was tested. Which growth did it give?
A: The growth was 26.8%.

Q: `COC(=O)c1ccc2[nH]c(O)c(C(=Nc3ccc(N(C)C(=O)CN4CCN(C)CC4)cc3)c3ccc(C)cc3)c2c1` was tested. Which growth did it give?
A: The growth was -73.1% (active).
